Source: PubChem BioAssay
Sa RN4220 lethal – kills Staphylococcus aureus RN4220; S. aureus RN4220 growth, OD600, 16 h; inhibition, % (no concentration beside the values); 330,000 compounds, 0.33% hits; AID 1259311; in the data active means inhibition above about 85%
ugtP null kill – compounds lethal to S. aureus RN4220 ugtP deletion mutant | 330,000 compounds, 0.54% hits | growth inhibition, % (concentration not given with the values) | OD600 growth, 16 h; in the data active means growth inhibition above about 68%
Mtb betalactam – beta-lactam sensitization of Mtb H37Rv; M. tuberculosis H37Rv growth with meropenem, percent inhibition; inhibition, % at 25 µM; 330,000 compounds, 0.27% hits; AID 434955; call rule not given here;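 further: growth measured after seven days incubation then overnight dye step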
Mtb hypoxia inh – reduces hypoxia-regulated biosensor signal in M. tuberculosis. 300,000 compounds, 0.1% hits. fluorescence inhibition, % (concentration not given with the values). M. tuberculosis hypoxia-regulated fluorescent reporter, fluorescence; in the data active means fluorescence inhibition mostly above about 23%, no sharp cut-off; inactive means mostly below about 17%
PriA SSB inh – K. pneumoniae PriA-SSBct interaction inhibition; AlphaScreen SSBct-PriA binding, biotinylated peptide; inhibition, % at 33 µM; 430,000 compounds, 0.6% hits; AID 1272365; in the data active means inhibition mostly above about 37%, no sharp cut-off; inactive means mostly below about 20%
A number is an active result; n = inactive; u = inconclusive; x = not tested or not shown; ! = not confirmed by another sample. Most compounds without a hit are left out; they make up all but 1% or so of the library.

SMILES	Sa RN4220 lethal	ugtP null kill	Mtb betalactam	Mtb hypoxia inh	PriA SSB inh
Oc1cc(Nc2ccccc2)cc2cccnc12	n	n	n	n	65
CS(=O)(=O)N1CCN(C(=O)NCC2(O)Cc3ccccc3C2)C1=O	x	x	x	x	n
CCC1CCCCN1C(=O)Cc1csc(NC(=O)Nc2ccccc2)n1 (stereo not given)	x	x	x	x	n
O=C(Nc1ccccc1Cc1ccccc1)c1ccccc1NS(=O)(=O)c1ccc(Cl)s1	x	x	n	x	n
CCN(CC)CCN(C(=O)c1cc2ccccc2cc1OC)c1nc2ccc(OC)cc2s1	n	n	n	n	45
CCOc1ccc2c(c1)C(C)=CC(C)(C)N2C(=O)Nc1ccccc1	n	n	n	n	44
O=S(=O)(c1ccc(Br)cc1)N1CCC(Cn2ccnc2)CC1	x	x	x	x	n
CN(C)CCCN(C(=O)c1ccc(S(=O)(=O)N(C)Cc2ccccc2)cc1)c1nc2c(F)cccc2s1	n	n	n	n	39.0!
Cc1onc(-c2ccccc2Cl)c1C(=O)NCCN1CCN(c2ccccc2F)CC1	x	x	x	x	n
CCCCn1c(N)c(N(CCOC)C(=O)CSCc2cccc(C)c2)c(=O)[nH]c1=O	n	n	n	n	49.3
CCCOc1c(Cl)cc(C=NO)cc1OCC	n	93	x	x	n
CN(C)c1ccc(O[C@H]2CCN(C(=O)CCn3ccc(=O)[nH]c3=O)C2)nn1	x	x	x	x	n
CCOc1c(OC(C)=O)ccc(/C=C/c2ccc3cccc(OC(C)=O)c3n2)c1[N+](=O)[O-]	n	n	n	n	n
Cc1ccc(C)c(N2CCN(c3nc4ccccc4c(=O)n3Cc3ccccc3)CC2)c1	n	n	n	n	104
Cc1cc(C(=O)Nc2nc(-c3ccccn3)cs2)on1	x	x	x	x	94
O=C(Nc1ccc(C(=O)Nc2nc(-c3ccccn3)cs2)cc1)NC1CC1	x	x	x	x	93
COc1ccc(CNc2oc(COc3ccc(Cl)cc3)nc2C#N)cc1	n	n	n	n	n
O=C(NC(N1CCCC1)C(Cl)(Cl)Cl)c1ccc(Br)cc1 (stereo not given)	x	x	x	x	n
COC(=O)c1ccc(C)c(-n2c(N)c(C(=O)Nc3ccccc3C)sc2=S)c1	x	x	x	x	39.0
O=C(NCCCn1ccnc1)C(=O)NCC1OCCN1S(=O)(=O)c1ccccc1 (stereo not given)	x	x	n	x	42.7
COc1ccc(NC(=O)Cc2csc(Nc3cccc(C(F)(F)F)c3)n2)cc1OC	x	x	x	x	17.0
CC(=O)NCCn1ncc2c(=O)n(Cc3cccc(C(F)(F)F)c3)cnc21	x	x	x	x	n
Cc1cc(=O)[nH]c2cc(O)ccc12	n	n	n	n	n
O=C(Nc1ccc(N2CCCCC2)c(Cl)c1)c1ccc(N2CCOCC2)c([N+](=O)[O-])c1	n	n	n	n	n
COc1ccc2sc(N(CCCN(C)C)C(=O)c3ccc(S(=O)(=O)N4CCCc5ccccc54)cc3)nc2c1	n	n	n	n	36.0!
SMILES	Sa RN4220 lethal	ugtP null kill	Mtb betalactam	Mtb hypoxia inh	PriA SSB inh
CCOc1ccc2nc(NCc3ccccn3)sc2c1	x	x	x	x	n
O=C(COC(=O)c1ccc(O)cc1O)Nc1nnc(-c2ccccc2)o1	n	n	n	n	57
O=C(N(CCc1cccs1)C1CC1)C1(c2ccccc2)CCOCC1	x	x	x	x	n
Cc1ccc(/C=C/S(=O)(=O)N2CCC(Oc3ncccc3C#N)CC2)cc1	x	x	x	x	n
Cc1cccc(NC(=O)Nc2ccc3c(c2)N(C)C(=O)CS3)n1	n	n	n	n	104
CC(=O)N(C(C)=O)c1c(C#N)c(C)n(-c2ccccc2)c1C(=O)c1ccccc1	n	n	n	x	85
CN(C(=O)c1ccncc1)c1nnc(-c2ccccn2)s1	n	n	n	x	n
COc1ccc(C(C)=NN=C2NC(=O)CC(C(=O)O)S2)cc1 (stereo not given)	x	x	x	x	n
O=C(NCCn1nc(-c2ccncc2)cc1C1CC1)C1(c2cccs2)CCCC1	x	x	x	x	n
CCCn1c(=O)c(C(=O)NNS(=O)(=O)c2ccc(NC(=O)OC)cc2)c(O)c2ccccc21	96.5	97.3	n	n	n
CC1=C(C(=O)Nc2ccccc2)C(c2ccc(C)cc2)N=C(Nc2nc3ccccc3o2)N1 (stereo not given)	n	n	x	37	n
CC(=CC(=O)c1ccc(Br)cc1)NNC(=O)c1ccc(O)cc1	x	x	x	x	n
Cc1ccc(/C=C2/Sc3ccccc3N(CC(=O)NCC3CCCO3)C2=O)cc1 (stereo not given)	n	n	n	n	n
O=C1c2ccccc2C(=O)c2cc(S(=O)(=O)Nc3ccccc3)ccc21	96	89	n	n	n
OC(Cn1ccnc1)c1ccc(Cl)cc1Cl (stereo not given)	n	n	n	n	n
Cc1ccc(NC(=O)CC2SC(=NN=C3NC(=O)CS3)NC2=O)cc1 (stereo not given)	x	x	x	x	n
CCOc1ccc(N(CC(=O)NCCc2ccccc2)C(=O)CCC(=O)Nc2cc(C)ccn2)cc1	n	n	n	n	104
COc1ccc(-c2nc3ccccn3c2NC2CCCCC2)cc1SC1CCCCC1	n	100	n	n	n
Cc1ncc(CO)c(C=NNc2cccc(Cl)n2)c1O	n	n	x	n	n
O=C(CSc1nc2ccccc2[nH]1)N/N=C/C=C/c1ccccc1[N+](=O)[O-]	x	x	n	x	x
NC(=O)NC(=O)CC1S/C(=N/N=C2\CSC(=O)N2)NC1=O (stereo not given)	x	x	n	x	x
CCN(CC)CCN(C(=O)c1cc2ccccc2cc1OC)c1nc2ccc(F)cc2s1	n	n	n	n	47!
CCCCN(CC)S(=O)(=O)c1ccc(C(=O)Nc2nnc(-c3ccccc3Cl)o2)cc1	99.8	99.9	n	n	x
Cc1ccc(-c2nn(-c3ccccc3)cc2CO)cc1	n	n	n	n	n
Cc1ccc(C)c(S(=O)(=O)NC(C)C(=O)Nc2ccc(Cl)c(Cl)c2)c1 (stereo not given)	x	x	x	x	n
SMILES	Sa RN4220 lethal	ugtP null kill	Mtb betalactam	Mtb hypoxia inh	PriA SSB inh
Cc1ccc(N(CCCCN2C(=O)c3ccccc3C2=O)C(=O)c2cccs2)cc1	n	n	n	x	65.7
COc1cc(OC)cc(C(=O)Nc2ccc(Nc3ccccc3)cc2)c1	n	n	n	n	44.9
Cc1ccc2c(C)c(C(=O)N3CCN(c4ncccn4)CC3)oc2c1C	n	n	x	n	84.7
NC(=NOS(=O)(=O)c1ccc2ccccc2c1)c1cccnc1	x	x	x	x	n
Cc1cc(C)c(S(=O)(=O)NCC(C)(O)c2cccs2)cc1C (stereo not given)	x	x	x	x	n
O=C(Nc1cccc(-c2nn[nH]n2)c1)c1ccc(Cl)s1	n	n	n	n	n
c1ccc(C2Nc3ccccc3-c3nc4ccccc4n32)cc1 (stereo not given)	n	n	n	n	n
CC1CCC(C(C)C)C(OC(=O)C[n+]2cccc(C(N)=O)c2)C1 (stereo not given)	n	n	n	x	n
N#Cc1c(N2CCCC(O)C2)nc(N)c2c(N)nc3c(c12)CC(=O)N3C12CC3CC(CC(C3)C1)C2 (stereo not given)	n	n	u	n	62.6
COc1ccc(C(CCN2CCCC(C)C2)c2c(OC)cc(OC)c3c(-c4ccccc4)cc(=O)oc23)cc1 (stereo not given)	n	n	n	n	n
Cc1nnc(SCC2=C(C(=O)O)N3C(=O)C(NC(=O)Cn4cnnn4)C3SC2)s1 (stereo not given)	100	100	n	x	n
O=C(Cc1cc(-c2ccc(Cl)cc2)on1)N1CCc2ccccc2C1	x	x	x	x	n
CCOc1ccccc1NC(=O)CN1CCN(c2nccn2-c2cccc(Cl)c2)CC1	x	x	x	x	59
CCOc1ccccc1OCCCC(=O)Nc1cccc(S(=O)(=O)N2CCOCC2)c1	n	n	n	26	n
COc1ccccc1CN=Cc1[nH]c2ccc(Br)c(Cl)c2c1O	n	n	n	n	n
O=C(CCc1ccccc1)NC(=S)Nc1ccccc1[N+](=O)[O-]	n	n	u	n	39
